# KB-3-1 cytotox – kills parental KB-3-1 adenocarcinoma cells. actives 1.4% (n = 400,000). KB-3-1 viability, CellTiter-Glo ATP luminescence, 72 h. Potency, µM (series often up to 46.1 µM), usual class: cytotoxic; note: % is set by controls: 0 for no effect and ±100 for the full control effect; nearly all actives have a fitted effect of over 60% in size
#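 KB-3-1 parental drug-naive adenocarcinoma cells in DMEM/10% FBS, incubated 72 h at 37 C with pin-transferred compounds across a concentration series. Viability by CellTiter-Glo luminescence; concentration-response curves fitted after normalization.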
# HT1080 IDH1KD tx – kills HT-1080 cells with IDH1 knockdown | HT-1080 IDH1 knockdown viability, ATP luminescence, 48 h | Potency, µM (series often up to 46.1 µM), without a hit: top-dose activity, negative = toxicity, usual class: cytotoxic | actives 2% (n = 360,000) | AID 686971;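 note: 0% = DMSO wells and -100% = cell-free medium wells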
#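 Using the IDH1-knockdown HT-1080 line run in the same batch and compound series as the NT line, viability after 48 h at 37 °C was determined by CellTiter-Glo luminescence and expressed as % activity.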
# TGFb inhibitor – inhibitors of TGF-b signaling. HepG2 CAGA-GFP TGF-b/SMAD3 reporter, GFP fluorescence, 18 h; TGF-beta stimulated, 500 pg/mL final. Potency, µM (highest dose often 46.1 µM), for inactives: at the highest dose activity, negative = inhibition, hits mostly inhibitors. AID 588855. actives 1.2% (n = 410,000); note: % is set by controls: 0 for no effect and ±100 for the full control effect; nearly all actives have a fitted effect of over 65% in size
#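 Read-out: total well GFP (ex488/em500-530) summed from mean per-cell fluorescence. Cells: HEPG2 CAGA-GFP, 1% FBS DMEM, 18 h at 37 degrees C with 500 pg/mL final TGF-beta. Unstimulated wells served as the full-inhibition control; stimulated DMSO wells = 0%.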
# HepG2 tox – counter-screen for TGF-b inhibitors: cytotoxicity in HepG2 cells; HepG2 CAGA-GFP viability, ATP luminescence, 18 h; Potency, µM (titrated, usually from 46.1 µM), inactives show at the highest dose activity change, negative = cytotoxicity, hits mostly cytotoxic; actives 0.76% (n = 410,000); AID 588856
#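 CellTiter-Glo luminescence gave cytotoxicity after 18 hours at 37 degrees C. The cells were HepG2 CAGA-GFP in 1% FBS DMEM, stimulated with 500 pg/mL TGF-beta after compound addition. %Activity was normalised to no-cell wells (complete cell-killing) and DMSO (no toxicity), and curves were fitted and classified.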
# HT1080NT lethal – kills 2HG-producing HT-1080-NT fibrosarcoma cells | HT-1080-NT fibrosarcoma viability, CellTiter-Glo ATP luminescence, 48 h | Potency, µM (doses to about 46.1 µM), for inactives: at the top dose activity, negative = less viability, hits mostly cytotoxic | actives 1.6% (n = 360,000) | AID 686970;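 note: NT is the 2HG producing partner of a matched IDH1 knockdown line; 0% = DMSO-treated cells and -100% = media-only wells without cells; nearly all actives have a fitted effect of over 55% in size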
#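 Fibrosarcoma NT cells, 750 per well in 5% FBS RPMI, were exposed to compound for 48 hours. Viability: CellTiter-Glo luminescence.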
# KB-V1 cytotox – KB-V1 MDR subline cytotoxicity. KB-V1 MDR cells viability, CellTiter-Glo, 72 h. Potency, µM (titrated, usually from 46.1 µM), usual class: cytotoxic. actives 3.4% (n = 400,000). AID 1347076; note: % is set by controls: 0 for no effect and ±100 for the full control effect; nearly all actives have a fitted effect of over 60% in size
#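 KB-V1, DMEM (no phenol red) + 10% FBS; cpd pin-transferred, titration series; 72 h, 37 degrees C; CellTiter-Glo, luminescence. Data normalized, curve-fit.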
# Numbers without * were called inactive; i = inactive; ? = inconclusive; . = not tested or not shown. In the library only some 6.6% were active in any assay of this set; here they are far more common. Calls come from the whole dose curve; as a rule, active = well fitted curve in the direction sought with a large enough effect; inconclusive = small, poorly fitted or top-dose-only effect, or another doubt; inactive = no such curve, though single readings can be large; an effect the other way counts as inactive or inconclusive. Potency is the fitted concentration of half-maximal effect.
SMILES,KB-3-1 cytotox,HT1080 IDH1KD tx,TGFb inhibitor,HepG2 tox,HT1080NT lethal,KB-V1 cytotox
CCOc1ccc2c(c1)C(C)=CC(C)(C)N2S(=O)(=O)c1ccc(NC(C)=O)cc1,1.6µM*,1.8µM*,?,-5%,3.7µM*,1.3µM*
CC1=CC(=O)C(Sc2ccc(C)cc2)=CC1=O,?,?,?,-94%,21µM*,i
O=c1c2ccccc2n2c(-c3ccccc3F)nnc2n1CCc1ccccc1,i,.,-21%,-25%,.,i
CCc1cccc(C)c1NC(=O)CN(C)Cc1ccccc1F,?,-5%,-18%,-12%,0%,21µM*
O=C(NCc1cccs1)c1ccc(CS(=O)Cc2ccc(Cl)cc2)o1 (centres undefined),i,-1%,2%,-15%,-2%,?
COc1ccc(-n2c(=O)c3ccccc3n(Cc3ccc(F)cc3Cl)c2=O)cc1OC,i,.,?,-8%,.,?
COC(=O)c1sccc1S(=O)(=O)N1CCN(c2cccc(C)c2)C(C)C1 (centres undefined),i,.,-13%,-1%,.,i
Cc1ccc(C)c(S(=O)(=O)Nc2ccc(O)c3ccccc23)c1,i,-7%,?,-100%,-12%,i
COc1ccc(CN2CCN(S(=O)(=O)c3ccc(F)cc3)CC2)c(OC)c1OC,i,0%,4%,19%,2%,?
CCOc1ccc(C2=Nc3ccccc3C(c3ccc(N4CCOCC4)cc3)=NN2)cc1,16µM*,?,29%,-13%,-14%,4.1µM*
COc1ccc(C(=O)c2cn[nH]c2-c2cc(Cl)ccc2O)cc1,?,0%,30%,-12%,6%,18µM*
CCOC(=O)c1ccc2c(c1)n(CC)c(/C=C/N(C)c1ccccc1)[n+]2CC,i,?,0%,-17%,6.5µM*,i
COc1ccc(/C=N/NC(=O)c2[nH]c3ccc(Br)cc3c2-c2ccccc2)cc1,0.82µM*,0.0052µM*,?,-35%,0.037µM*,1µM*
CCOC(=O)CN1N=C(/C=C/c2ccc(C)cc2)CCC1=O,5.2µM*,17%,-19%,-9%,15%,5.8µM*
CC1(C)Cc2c(sc(NC(=O)COc3ccc(Cl)cc3)c2C#N)C(C)(C)N1,i,?,2%,-15%,?,i
Cc1ccccc1Cn1cnc2nc3c(cc2c1=O)CC(C)CC3 (centres undefined),i,.,12%,4%,.,i
COc1cc(OC)cc(-c2cc3nc(C)c(CCC(=O)NCc4ccc(Cl)cc4)c(C)n3n2)c1,i,.,?,-36%,.,i
C/C(=N\NC(N)=S)c1cc(-c2ccccc2)c(-c2ccccc2)s1,i,?,13µM*,-41%,?,?
C=CCN1CC(c2nc3ccccc3n2Cc2ccccc2)CC1=O (centres undefined),i,-2%,-2%,-11%,-1%,12µM*
CCOC(=O)c1c(NC(=O)c2ccoc2C)sc2c1CCC2,i,-1%,0%,2%,-20%,21µM*
CN=c1scc(-c2ccc([N+](=O)[O-])cc2)n1/N=C/c1ccco1,i,?,-17%,5%,17%,i
O=[N+]([O-])c1ccccc1/C=N/N1CCN(c2ccc(Cl)cc2)CC1,?,26%,1%,1%,9%,10µM*
O=C(Nc1nc2c(s1)CCCC2)c1ccc(N2C(=O)CCC2=O)cc1,i,1%,4%,-2%,10%,i
CSc1nc(NCc2ccco2)c2ccccc2n1,?,?,-18%,-12%,-7%,12µM*
CCOc1cccc(CNCCO)c1OCc1ccc(Cl)cc1,i,-22%,-16%,-32%,-23%,i
